From publication PMC7862700, “An all-to-all approach to the identification of sequence-specific readers for epigenetic DNA modifications on cytosine” come the findings set out here.

What all share (experiment): DAPPL (digital affinity profiling via proximity ligation, sequencing); 10 mM Tris-HCl pH 7.5, 50 mM NaCl, 1 mM DTT, 4% glycerol, room temperature, 30 min; GST-TFs on glutathione beads, 16-mer random dsDNA library, 0.1% formaldehyde crosslink after washing; high values mean tight binding
In one test the target is T1, FEV (Homo sapiens, UniProt Q99581 1-238).
T1 sequence: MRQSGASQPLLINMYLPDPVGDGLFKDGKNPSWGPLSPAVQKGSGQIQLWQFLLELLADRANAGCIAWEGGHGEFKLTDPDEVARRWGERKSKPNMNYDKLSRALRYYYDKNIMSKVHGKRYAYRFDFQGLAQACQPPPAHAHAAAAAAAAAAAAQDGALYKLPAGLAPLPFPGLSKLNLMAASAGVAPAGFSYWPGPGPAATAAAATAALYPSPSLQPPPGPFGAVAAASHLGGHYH
Conditions: protein: recombinant; tags: N-terminal GST; dsDNA, one strand shown. An outline of the steps: (§1)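 Each value of binding signal is a hexamer's read frequency for a factor divided by the same hexamer's frequency in the tag-only sample. Barcoded, bead-captured GST fusions of human transcription factors made in yeast were pooled with that sample and incubated with 200 nmole of a random double-stranded 16-mer DNA library in Tris/NaCl/DTT/glycerol buffer at room temperature for 30 min. Washing, 0.1% formaldehyde crosslinking, proximity ligation, PCR and Illumina NextSeq500 sequencing followed.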

Another test addresses ETV5 (Homo sapiens, UniProt P41161 1-510). Conditions: protein: recombinant; tags: N-terminal GST; dsDNA, one strand shown. The method, boiled down:
as §1

In the next test the target is HSF1 (Homo sapiens, UniProt Q00613 1-529). To be noted: protein: recombinant; tags: N-terminal GST; chain copies: 3; dsDNA, one strand shown. The method, boiled down:
as §1

The next test concerns the target T2, SPIC (Homo sapiens, UniProt Q8N5J4 1-248).
T2 sequence: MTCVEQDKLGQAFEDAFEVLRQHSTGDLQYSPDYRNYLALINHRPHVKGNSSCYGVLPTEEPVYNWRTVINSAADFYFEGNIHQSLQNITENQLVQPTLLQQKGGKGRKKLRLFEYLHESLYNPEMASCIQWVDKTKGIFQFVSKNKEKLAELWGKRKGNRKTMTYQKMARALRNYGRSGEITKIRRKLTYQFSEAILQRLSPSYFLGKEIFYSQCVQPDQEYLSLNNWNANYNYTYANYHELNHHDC
To be noted: protein: recombinant; tags: N-terminal GST; dsDNA, one strand shown. The method, boiled down: as §1

The target of another test is ELF4 (Homo sapiens, UniProt Q99607 1-663). To be noted: protein: recombinant; tags: N-terminal GST; dsDNA, one strand shown. The method, boiled down:
as §1

A further test addresses T3, ELK4 (Homo sapiens, UniProt P28324-2 1-405).
T3 sequence: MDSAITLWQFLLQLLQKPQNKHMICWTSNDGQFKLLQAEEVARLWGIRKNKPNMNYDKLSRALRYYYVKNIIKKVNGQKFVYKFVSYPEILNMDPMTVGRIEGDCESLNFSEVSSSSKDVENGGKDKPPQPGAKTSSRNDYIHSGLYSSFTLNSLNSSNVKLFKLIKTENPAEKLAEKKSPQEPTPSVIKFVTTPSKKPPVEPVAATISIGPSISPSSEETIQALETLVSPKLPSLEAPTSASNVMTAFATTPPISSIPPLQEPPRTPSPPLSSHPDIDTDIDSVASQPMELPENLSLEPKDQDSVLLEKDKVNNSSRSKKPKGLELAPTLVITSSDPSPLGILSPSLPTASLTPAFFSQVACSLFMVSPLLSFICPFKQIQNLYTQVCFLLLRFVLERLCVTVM
To be noted: protein: recombinant; tags: N-terminal GST; dsDNA, one strand shown. An outline of the steps: as §1

The next test deals with T4, ETV2 (Homo sapiens, UniProt O00321 1-342).
T4 sequence: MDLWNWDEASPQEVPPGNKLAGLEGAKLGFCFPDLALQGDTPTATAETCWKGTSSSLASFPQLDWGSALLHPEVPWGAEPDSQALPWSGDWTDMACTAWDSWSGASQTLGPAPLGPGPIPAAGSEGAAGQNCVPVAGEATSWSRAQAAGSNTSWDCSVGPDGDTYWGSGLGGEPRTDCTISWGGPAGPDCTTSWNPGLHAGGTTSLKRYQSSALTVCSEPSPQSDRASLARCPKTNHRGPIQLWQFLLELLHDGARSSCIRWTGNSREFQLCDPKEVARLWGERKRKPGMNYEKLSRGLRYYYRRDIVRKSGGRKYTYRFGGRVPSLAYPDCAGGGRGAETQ
Conditions: protein: recombinant; tags: N-terminal GST; dsDNA, one strand shown. An outline of the steps:
as §1

Another test concerns the target T5, ELF3 (Homo sapiens, UniProt P78545 1-371).
T5 sequence: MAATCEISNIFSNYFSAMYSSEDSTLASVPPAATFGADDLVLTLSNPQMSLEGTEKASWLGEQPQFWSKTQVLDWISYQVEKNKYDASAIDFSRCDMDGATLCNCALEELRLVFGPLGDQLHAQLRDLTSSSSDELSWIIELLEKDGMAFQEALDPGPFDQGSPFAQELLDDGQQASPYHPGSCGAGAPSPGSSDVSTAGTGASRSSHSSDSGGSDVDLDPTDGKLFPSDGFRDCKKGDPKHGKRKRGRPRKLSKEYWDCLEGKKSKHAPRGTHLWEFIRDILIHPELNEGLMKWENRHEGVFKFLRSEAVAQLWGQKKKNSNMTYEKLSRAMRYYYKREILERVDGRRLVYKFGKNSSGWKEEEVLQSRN
To be noted: protein: recombinant; tags: N-terminal GST; dsDNA, one strand shown. An outline of the steps:
as §1

For another test, the target named is CRX (Homo sapiens, UniProt O43186 1-299). Conditions: protein: recombinant; tags: N-terminal GST; dsDNA, one strand shown. The method, boiled down:
as §1

A further test deals with ETV1 (Homo sapiens, UniProt P50549 1-477). To be noted: protein: recombinant; tags: N-terminal GST; dsDNA, one strand shown. The method, boiled down:
as §1

Another test concerns the target T6, ERF (Homo sapiens, UniProt P50548 1-548).
T6 sequence: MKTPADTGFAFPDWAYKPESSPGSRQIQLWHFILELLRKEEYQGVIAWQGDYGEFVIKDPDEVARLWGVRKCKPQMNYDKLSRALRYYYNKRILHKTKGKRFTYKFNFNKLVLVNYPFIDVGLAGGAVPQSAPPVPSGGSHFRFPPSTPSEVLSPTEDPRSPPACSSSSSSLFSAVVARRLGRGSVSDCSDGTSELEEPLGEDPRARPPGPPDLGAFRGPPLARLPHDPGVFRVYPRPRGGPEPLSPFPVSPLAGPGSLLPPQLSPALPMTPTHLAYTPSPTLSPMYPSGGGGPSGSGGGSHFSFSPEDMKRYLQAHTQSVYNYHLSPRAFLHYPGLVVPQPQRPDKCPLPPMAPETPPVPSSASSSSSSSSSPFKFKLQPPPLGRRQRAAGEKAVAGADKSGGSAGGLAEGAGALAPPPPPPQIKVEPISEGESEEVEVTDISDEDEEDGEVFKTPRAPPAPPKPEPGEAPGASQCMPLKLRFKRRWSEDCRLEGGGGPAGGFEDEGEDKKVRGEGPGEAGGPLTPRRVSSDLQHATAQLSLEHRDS
Conditions: protein: recombinant; tags: N-terminal GST; dsDNA, one strand shown. An outline of the steps: as §1

The target of a further test is T7, ETV3L (Homo sapiens, UniProt Q6ZN32 1-361).
T7 sequence: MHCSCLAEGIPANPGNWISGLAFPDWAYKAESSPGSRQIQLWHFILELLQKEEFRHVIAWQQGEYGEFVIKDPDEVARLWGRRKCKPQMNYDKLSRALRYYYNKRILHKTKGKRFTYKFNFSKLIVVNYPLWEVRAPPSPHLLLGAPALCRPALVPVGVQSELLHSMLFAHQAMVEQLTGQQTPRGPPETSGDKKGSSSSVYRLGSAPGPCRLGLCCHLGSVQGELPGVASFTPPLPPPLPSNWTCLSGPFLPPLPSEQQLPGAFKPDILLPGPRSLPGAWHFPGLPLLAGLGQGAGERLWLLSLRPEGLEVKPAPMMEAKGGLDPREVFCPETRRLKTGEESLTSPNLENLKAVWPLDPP
Conditions: protein: recombinant; tags: N-terminal GST; dsDNA, one strand shown. The method, boiled down:
as §1

The next test has as its target T8, ETS2 (Homo sapiens, UniProt P15036 1-469).
T8 sequence: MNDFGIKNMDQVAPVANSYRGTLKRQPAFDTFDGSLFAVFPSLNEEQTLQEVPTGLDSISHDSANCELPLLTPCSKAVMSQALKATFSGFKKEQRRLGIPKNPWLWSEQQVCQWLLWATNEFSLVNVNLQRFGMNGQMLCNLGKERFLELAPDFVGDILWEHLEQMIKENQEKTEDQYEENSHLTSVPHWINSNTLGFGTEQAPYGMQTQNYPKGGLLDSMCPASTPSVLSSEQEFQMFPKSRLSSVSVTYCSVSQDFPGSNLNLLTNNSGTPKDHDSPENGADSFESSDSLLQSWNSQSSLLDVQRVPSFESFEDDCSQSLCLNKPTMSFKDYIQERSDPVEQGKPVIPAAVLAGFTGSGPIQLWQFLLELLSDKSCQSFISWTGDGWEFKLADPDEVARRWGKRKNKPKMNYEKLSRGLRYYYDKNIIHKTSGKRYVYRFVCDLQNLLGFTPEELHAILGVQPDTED
Conditions: protein: recombinant; tags: N-terminal GST; dsDNA, one strand shown. The method, boiled down: as §1

The target of a further test is T9, SPDEF (Homo sapiens, UniProt O95238 1-335).
T9 sequence: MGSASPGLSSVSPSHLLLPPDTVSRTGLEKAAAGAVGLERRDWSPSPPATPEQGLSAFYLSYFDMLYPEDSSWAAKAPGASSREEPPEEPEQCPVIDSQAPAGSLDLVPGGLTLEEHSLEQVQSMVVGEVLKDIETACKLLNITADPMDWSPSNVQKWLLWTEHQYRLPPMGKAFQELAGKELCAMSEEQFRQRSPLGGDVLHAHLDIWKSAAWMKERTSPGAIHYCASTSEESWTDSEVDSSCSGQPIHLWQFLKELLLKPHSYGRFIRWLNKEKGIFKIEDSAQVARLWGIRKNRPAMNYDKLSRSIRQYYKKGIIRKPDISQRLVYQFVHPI
Conditions: protein: recombinant; tags: N-terminal GST; dsDNA, one strand shown. An outline of the steps:
as §1

The target of another test is T10, ETV7 (Homo sapiens, UniProt Q9Y603 1-341).
T10 sequence: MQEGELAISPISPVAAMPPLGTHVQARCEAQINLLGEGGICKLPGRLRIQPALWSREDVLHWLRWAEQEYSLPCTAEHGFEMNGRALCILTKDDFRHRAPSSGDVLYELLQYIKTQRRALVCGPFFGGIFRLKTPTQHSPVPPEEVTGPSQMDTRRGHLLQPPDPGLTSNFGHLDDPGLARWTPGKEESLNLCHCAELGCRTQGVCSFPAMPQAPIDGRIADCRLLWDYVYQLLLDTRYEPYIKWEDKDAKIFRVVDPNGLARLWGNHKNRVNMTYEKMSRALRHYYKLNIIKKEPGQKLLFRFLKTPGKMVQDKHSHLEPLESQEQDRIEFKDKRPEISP
To be noted: protein: recombinant; tags: N-terminal GST; dsDNA, one strand shown. An outline of the steps:
as §1

A further test addresses T11, ELF5 (Homo sapiens, UniProt Q9UKW6-2 1-255).
T11 sequence: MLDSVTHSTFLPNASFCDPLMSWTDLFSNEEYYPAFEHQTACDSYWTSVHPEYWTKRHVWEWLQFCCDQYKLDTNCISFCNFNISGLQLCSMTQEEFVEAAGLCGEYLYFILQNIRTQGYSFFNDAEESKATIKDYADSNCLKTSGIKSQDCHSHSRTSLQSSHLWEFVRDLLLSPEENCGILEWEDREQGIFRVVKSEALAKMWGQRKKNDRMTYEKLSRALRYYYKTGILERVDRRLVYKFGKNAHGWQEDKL
Conditions: protein: recombinant; tags: N-terminal GST; dsDNA, one strand shown. An outline of the steps: as §1

The target in a further test is T12, ETV3 (Homo sapiens, UniProt P41162-2 1-143).
T12 sequence: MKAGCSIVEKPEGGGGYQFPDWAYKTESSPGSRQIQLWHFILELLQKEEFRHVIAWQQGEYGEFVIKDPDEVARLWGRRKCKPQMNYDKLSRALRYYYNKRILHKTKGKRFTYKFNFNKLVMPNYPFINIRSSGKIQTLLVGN
Conditions: protein: recombinant; tags: N-terminal GST; dsDNA, one strand shown. An outline of the steps: as §1

Another test concerns the target ETV6 (Homo sapiens, UniProt P41212 1-452). To be noted: protein: recombinant; tags: N-terminal GST; dsDNA, one strand shown. The method, boiled down: as §1

Sequence of HSF1 (Q00613 whole entry): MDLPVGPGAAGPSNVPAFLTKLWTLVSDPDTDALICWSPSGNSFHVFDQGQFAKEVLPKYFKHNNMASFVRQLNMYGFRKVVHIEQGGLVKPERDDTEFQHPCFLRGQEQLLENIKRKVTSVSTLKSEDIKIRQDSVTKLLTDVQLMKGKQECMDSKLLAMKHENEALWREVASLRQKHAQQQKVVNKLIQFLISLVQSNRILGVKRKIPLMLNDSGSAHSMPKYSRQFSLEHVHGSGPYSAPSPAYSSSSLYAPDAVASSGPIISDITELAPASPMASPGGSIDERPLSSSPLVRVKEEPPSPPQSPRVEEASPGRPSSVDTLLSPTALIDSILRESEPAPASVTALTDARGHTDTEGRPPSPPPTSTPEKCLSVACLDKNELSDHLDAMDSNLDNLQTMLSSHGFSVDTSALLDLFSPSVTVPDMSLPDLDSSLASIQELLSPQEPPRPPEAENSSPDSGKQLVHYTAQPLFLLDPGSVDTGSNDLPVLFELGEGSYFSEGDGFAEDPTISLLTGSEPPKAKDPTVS
Sequence of ETV1 (P50549 whole entry): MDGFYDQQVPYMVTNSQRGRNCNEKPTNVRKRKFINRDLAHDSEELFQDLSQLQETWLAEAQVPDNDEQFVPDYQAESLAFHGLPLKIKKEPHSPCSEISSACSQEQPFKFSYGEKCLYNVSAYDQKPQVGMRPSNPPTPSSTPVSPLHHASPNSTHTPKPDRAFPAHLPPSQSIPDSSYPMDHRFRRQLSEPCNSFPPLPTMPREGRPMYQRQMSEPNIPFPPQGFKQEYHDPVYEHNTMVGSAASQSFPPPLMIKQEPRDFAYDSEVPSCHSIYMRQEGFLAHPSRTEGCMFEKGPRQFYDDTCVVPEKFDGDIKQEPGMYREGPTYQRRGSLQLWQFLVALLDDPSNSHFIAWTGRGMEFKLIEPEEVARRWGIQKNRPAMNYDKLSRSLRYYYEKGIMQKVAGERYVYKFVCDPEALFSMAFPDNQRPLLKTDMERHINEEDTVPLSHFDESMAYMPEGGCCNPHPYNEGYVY
Sequence of ELF4 (Q99607 whole entry): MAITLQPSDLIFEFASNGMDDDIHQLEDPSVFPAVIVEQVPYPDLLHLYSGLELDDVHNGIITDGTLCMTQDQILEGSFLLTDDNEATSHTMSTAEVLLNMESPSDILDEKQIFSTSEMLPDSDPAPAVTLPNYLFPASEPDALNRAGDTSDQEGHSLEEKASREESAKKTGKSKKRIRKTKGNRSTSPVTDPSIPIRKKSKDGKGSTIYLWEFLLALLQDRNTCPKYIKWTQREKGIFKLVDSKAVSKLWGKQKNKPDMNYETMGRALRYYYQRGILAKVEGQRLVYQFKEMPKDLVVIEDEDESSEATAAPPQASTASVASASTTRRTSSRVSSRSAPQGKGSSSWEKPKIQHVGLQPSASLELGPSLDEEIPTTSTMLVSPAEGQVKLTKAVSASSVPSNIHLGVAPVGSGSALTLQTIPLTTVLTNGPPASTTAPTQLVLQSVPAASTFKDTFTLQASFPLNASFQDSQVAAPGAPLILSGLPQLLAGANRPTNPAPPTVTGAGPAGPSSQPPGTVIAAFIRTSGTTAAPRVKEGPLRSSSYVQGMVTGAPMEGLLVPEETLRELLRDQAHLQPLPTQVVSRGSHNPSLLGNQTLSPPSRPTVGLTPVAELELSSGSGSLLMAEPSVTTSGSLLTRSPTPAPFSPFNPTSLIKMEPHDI
Sequence of CRX (O43186 whole entry): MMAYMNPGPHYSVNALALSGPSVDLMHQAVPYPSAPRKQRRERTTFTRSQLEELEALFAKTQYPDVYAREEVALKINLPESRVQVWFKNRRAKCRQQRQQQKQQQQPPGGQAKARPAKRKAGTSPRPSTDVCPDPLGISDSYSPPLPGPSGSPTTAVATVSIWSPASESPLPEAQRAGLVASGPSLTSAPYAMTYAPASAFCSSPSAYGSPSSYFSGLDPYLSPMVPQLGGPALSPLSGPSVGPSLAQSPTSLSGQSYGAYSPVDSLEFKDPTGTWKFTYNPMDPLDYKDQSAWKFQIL
Sequence of ETV6 (P41212 whole entry): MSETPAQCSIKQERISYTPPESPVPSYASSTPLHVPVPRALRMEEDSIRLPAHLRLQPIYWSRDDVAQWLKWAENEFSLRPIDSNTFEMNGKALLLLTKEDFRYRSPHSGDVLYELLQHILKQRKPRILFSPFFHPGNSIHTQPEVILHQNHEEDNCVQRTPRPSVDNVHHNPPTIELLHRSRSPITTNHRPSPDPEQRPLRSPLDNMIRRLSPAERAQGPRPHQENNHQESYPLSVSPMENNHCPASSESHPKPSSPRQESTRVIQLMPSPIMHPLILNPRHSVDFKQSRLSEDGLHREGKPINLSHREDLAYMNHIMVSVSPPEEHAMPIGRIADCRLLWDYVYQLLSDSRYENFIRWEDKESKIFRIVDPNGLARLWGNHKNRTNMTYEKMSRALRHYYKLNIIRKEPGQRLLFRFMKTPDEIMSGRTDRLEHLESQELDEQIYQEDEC
Sequence of ETV5 (P41161 whole entry): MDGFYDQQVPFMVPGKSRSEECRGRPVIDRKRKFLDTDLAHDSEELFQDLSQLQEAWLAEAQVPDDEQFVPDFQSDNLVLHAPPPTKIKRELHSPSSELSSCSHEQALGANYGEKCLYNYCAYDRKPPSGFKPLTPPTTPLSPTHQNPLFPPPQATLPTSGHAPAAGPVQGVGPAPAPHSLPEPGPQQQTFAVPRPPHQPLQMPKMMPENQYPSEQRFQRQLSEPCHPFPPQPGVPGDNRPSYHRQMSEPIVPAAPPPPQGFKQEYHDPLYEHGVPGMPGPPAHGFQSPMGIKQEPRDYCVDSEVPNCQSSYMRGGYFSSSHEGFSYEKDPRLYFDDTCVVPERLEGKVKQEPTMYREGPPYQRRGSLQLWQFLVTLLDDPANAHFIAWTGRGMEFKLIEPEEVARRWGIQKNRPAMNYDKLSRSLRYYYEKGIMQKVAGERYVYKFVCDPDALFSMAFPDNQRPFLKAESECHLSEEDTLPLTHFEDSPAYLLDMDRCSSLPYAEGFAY

For the sequence CTCCCA, the binding signal in the test with FEV was 1.39 fold enrichment (6-mer frequency, TF over GST control); in the test with ETV5, 1.37 fold enrichment (6-mer frequency, TF over GST control); with HSF1 it was 1.17 fold enrichment (6-mer frequency, TF over GST control); with SPIC, 1.38 fold enrichment (6-mer frequency, TF over GST control); in the test with ELF4, 1.4 fold enrichment (6-mer frequency, TF over GST control); with ELK4, 1.44 fold enrichment (6-mer frequency, TF over GST control). Further, the binding signal is 1.08 fold enrichment (6-mer frequency, TF over GST control) with ETV2; 1.36 fold enrichment (6-mer frequency, TF over GST control) with ELF3; 1.19 fold enrichment (6-mer frequency, TF over GST control) with CRX; 1.32 fold enrichment (6-mer frequency, TF over GST control) with ETV1; 1.54 fold enrichment (6-mer frequency, TF over GST control) in the test with ERF; 1.29 fold enrichment (6-mer frequency, TF over GST control) with ETV3L. Also, the binding signal with ETS2 was 1.37 fold enrichment (6-mer frequency, TF over GST control); with SPDEF it was 1.42 fold enrichment (6-mer frequency, TF over GST control); in the test with ETV7 it was 1.07 fold enrichment (6-mer frequency, TF over GST control); with ELF5 it was 1.41 fold enrichment (6-mer frequency, TF over GST control); with ETV3, 1.34 fold enrichment (6-mer frequency, TF over GST control); with ETV6, 1.46 fold enrichment (6-mer frequency, TF over GST control).
